Source: PubChem BioAssay (The Scripps Research Institute Molecular Screening Center)
Shown are actives, neighbours in structure and some others; about 0.84% of the full set was active somewhere.
PPARg SRC-2 ag – agonists of PPARg-SRC-2 recruitment, primary screen, biochemical, HTS; Peroxisome proliferator-activated receptor gamma (Homo sapiens), P37231; PPARgamma LBD-SRC-2 recruitment; activation, % at 8 µM; actives 0.34% (n = 200,000); AID 1032, 2008;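 also: 0% = vehicle and 100% = reference agonist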
PPARg SRC-1 ag – PPARgamma agonists recruiting SRC-1 coactivator, primary screen, biochemical; activation, % at 8 µM; AID 631, 2007; Peroxisome proliferator-activated receptor gamma (Homo sapiens), P37231; actives 0.41% (n = 200,000); PPARgamma-SRC-1 coactivator recruitment biochemical assay; in the data active = activation above about 19%;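 also: 0% = DMSO and 100% = reference agonist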
SRC3 TRFRET art – TR-FRET detection interference compounds, artefact control for PPARgamma SRC-3 recruitment agonists, biochemical, TR-FRET ratio | TR-FRET artefact counter-screen, PPARgamma/SRC-3 format; active compounds read high | TR-FRET ratio at 8 µM | actives 0.39% (n = 99,000) | AID 1048, 2008; in the data active = TR-FRET ratio above about 2000
PPARg SRC3 recr – PPARgamma agonists recruiting SRC-3 coactivator, primary screen, biochemical; biochemical PPARgamma/SRC-3 coactivator recruitment assay; Peroxisome proliferator-activated receptor gamma (Homo sapiens), P37231; actives 0.26% (n = 200,000); activation, % at 8 µM; in the data active = activation above about 23%;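 also: 0% = DMSO and 100% = reference agonist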
SRC1 TRFRET art – TR-FRET detection interference compounds, primary screen, artefact control for PPARgamma SRC-1 recruitment agonists, biochemical, TR-FRET emission ratio. TR-FRET detection artefact counter-screen; active compounds read high. TR-FRET ratio at 8 µM. actives 0.34% (n = 99,000); in the data active = TR-FRET ratio above about 2300
SRC2 TRFRET art – TR-FRET signal artefacts, primary screen, artefact control for PPARgamma SRC-2 agonist project, biochemical. TR-FRET artefact counter-screen; active compounds read high. TR-FRET ratio at 8 µM. actives 0.4% (n = 200,000). AID 1049, 2008; in the data active = TR-FRET ratio above about 2000
PPARg SRC2 ag – agonists of PPARgamma SRC-2 coactivator recruitment, confirmation, biochemical, HTS. shares compounds with PPARg SRC3 recr. biochemical SRC-2 recruitment by PPARgamma. activation, % at 8 µM. actives 52% (n = 790). AID 1297, 2008;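 also: 0% = vehicle alone and 100% = reference agonist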
PPARg SRC1 ag – PPARgamma agonists recruiting SRC-1 coactivator, confirmation, biochemical. AID 1300, 2008. actives 43% (n = 790). shares compounds with PPARg SRC3 recr. activation, % at 8 µM. PPARgamma–SRC-1 coactivator recruitment biochemical assay; in the data active = activation above about 20%;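 also: 0% = vehicle wells and 100% = reference agonist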
PPARg SRC3 conf – PPARgamma-driven SRC-3 coactivator recruitment agonists, confirmation, biochemical; shares compounds with PPARg SRC3 recr; biochemical PPARgamma-SRC-3 coactivator recruitment, agonist mode; activation, % at 8 µM; actives 29% (n = 790); in the data active = activation above about 24%;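 also: 0% = vehicle wells and 100% = reference agonist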
Target sequence (P37231 whole entry, looked up): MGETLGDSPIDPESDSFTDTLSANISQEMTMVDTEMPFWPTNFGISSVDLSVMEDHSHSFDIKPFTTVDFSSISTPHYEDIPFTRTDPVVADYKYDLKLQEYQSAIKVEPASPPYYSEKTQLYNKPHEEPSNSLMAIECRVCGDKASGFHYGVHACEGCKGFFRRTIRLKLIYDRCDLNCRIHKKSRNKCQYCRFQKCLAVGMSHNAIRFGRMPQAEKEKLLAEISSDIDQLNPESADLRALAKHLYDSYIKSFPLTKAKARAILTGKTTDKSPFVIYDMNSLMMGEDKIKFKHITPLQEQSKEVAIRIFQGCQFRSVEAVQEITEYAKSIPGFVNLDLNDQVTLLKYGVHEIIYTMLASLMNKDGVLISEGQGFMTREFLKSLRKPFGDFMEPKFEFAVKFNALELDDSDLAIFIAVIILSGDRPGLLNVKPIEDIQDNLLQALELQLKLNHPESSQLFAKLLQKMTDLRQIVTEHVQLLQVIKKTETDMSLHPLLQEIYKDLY
Target sequence (Q9Y6Q9 whole entry, looked up): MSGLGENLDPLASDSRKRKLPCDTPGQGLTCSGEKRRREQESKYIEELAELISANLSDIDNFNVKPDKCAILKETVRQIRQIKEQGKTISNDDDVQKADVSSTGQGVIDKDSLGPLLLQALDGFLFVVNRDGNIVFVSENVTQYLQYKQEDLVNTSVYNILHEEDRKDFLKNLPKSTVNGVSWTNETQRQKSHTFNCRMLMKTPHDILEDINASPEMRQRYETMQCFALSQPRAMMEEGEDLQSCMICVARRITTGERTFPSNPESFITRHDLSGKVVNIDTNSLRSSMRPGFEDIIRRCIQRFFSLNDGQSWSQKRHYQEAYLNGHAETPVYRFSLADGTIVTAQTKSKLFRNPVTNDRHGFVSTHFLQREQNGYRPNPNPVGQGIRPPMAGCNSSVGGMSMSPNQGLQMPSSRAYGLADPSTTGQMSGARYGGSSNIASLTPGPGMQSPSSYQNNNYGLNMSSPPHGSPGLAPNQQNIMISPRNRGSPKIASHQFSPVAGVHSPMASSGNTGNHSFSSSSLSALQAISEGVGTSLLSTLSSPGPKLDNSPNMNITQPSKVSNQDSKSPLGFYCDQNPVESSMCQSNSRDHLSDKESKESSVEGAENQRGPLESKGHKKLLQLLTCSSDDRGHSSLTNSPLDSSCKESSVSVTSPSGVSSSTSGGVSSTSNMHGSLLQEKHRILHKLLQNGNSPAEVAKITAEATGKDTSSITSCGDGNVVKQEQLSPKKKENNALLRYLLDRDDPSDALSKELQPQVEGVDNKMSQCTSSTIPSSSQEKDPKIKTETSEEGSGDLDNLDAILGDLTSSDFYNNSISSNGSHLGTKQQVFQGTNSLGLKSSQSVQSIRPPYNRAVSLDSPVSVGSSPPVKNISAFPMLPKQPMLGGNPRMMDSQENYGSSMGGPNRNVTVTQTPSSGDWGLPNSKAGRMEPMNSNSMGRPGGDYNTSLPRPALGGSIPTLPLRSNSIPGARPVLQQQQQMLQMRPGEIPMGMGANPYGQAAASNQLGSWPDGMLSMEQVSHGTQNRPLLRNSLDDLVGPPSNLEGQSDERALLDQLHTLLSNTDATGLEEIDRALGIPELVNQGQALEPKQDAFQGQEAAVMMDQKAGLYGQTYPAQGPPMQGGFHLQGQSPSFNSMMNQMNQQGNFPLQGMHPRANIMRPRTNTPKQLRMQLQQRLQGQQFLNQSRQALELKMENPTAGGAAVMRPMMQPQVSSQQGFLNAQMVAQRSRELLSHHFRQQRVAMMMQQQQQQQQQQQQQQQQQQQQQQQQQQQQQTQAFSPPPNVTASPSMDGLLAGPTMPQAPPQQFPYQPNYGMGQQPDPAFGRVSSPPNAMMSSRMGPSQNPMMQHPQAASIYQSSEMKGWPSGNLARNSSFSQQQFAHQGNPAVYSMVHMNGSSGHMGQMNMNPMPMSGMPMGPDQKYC
Starred values were filed as active, the others as inactive; x = no result given. Rule as the data show it, unless noted: active = activation above about 22%; inactive = the rest.

SMILES	PPARg SRC-2 ag	PPARg SRC-1 ag	SRC3 TRFRET art	PPARg SRC3 recr	SRC1 TRFRET art	SRC2 TRFRET art	others
O=C(N/N=C/c1c(O)n(CCc2ccccc2)c(=O)[nH]c1=O)c1ccncc1	8	-1	1522	10	1769	2004*
CN1/C(=C\C=C\C2=[N+](C)c3ccc4ccccc4c3C2(C)C)C(C)(C)c2ccccc21	84*	42*	x	70*	x	3050*	PPARg SRC2 ag=49*;PPARg SRC1 ag=39*;PPARg SRC3 conf=37*
CNc1cc(Cl)c2nonc2c1[N+](=O)[O-]	8	6	1596	5	1925	1720
Cc1cc(C)c(C2=NOC(O)(C(F)(F)F)C2)c(=O)[nH]1 (centres undefined)	1	3	x	0	x	1576
COC(=O)c1ccccc1-n1c(C)nc2ccccc2c1=O	-4	-3	x	-14	x	1341
O=C(O)c1cccc2nc3ccccc3nc12	19	9	1766	1	1925	1525	PPARg SRC2 ag=10;PPARg SRC1 ag=2;PPARg SRC3 conf=5
O=C1Nc2ccccc2/C1=C/c1cnc[nH]1	17	12	x	33*	x	1808
Cc1cccc(N=Cc2c(O)n(-c3ccccc3C)c(=O)[nH]c2=O)c1	0	-2	x	-10	x	1341
COc1ccc(-c2cc(=NCCC(=O)O)c3cc(C)ccc3o2)cc1	-10	-2	1485	-5	1700	1337
c1cncc(CNC2CCCC2)c1	0	40*	1585	-1	3393*	1583
CCn1c(=O)cc(SCC(=O)N2CCC3(CC2)OCCO3)c2ccccc21	61*	65*	x	102*	x	2944*	PPARg SRC2 ag=37*;PPARg SRC1 ag=25*;PPARg SRC3 conf=26*
COc1ccc(NP(=O)(Oc2ccccc2OC)Oc2ccccc2OC)cc1	5	16	1523	27*	1612	1429	PPARg SRC2 ag=11;PPARg SRC1 ag=25*;PPARg SRC3 conf=20
CO[C@H]1[C@@H](OC)CC(OC2OC(CO)C(O)C(O)C2O)/C(=C\C#N)[C@@H]1O (some centres undefined)	5	3	1509	-5	1486	1486
CCOC(=O)C1SC2(C(F)(F)F)CC1(O)c1c(C)cc(C)nc1O2 (centres undefined)	-1	-9	x	-4	x	1373
COc1ccc(C(=O)C(C)(C)NO)cc1	3	2	x	27*	x	1650
CN(C)c1ccc(/C=C/C=C2/C(=O)NC(=O)N(c3ccccc3)C2=O)cc1	29*	49*	2895*	50*	2995*	2441*	PPARg SRC2 ag=70*;PPARg SRC1 ag=47*;PPARg SRC3 conf=47*
